# PubChem BioAssay
# Entries with a potency or affinity are not part of this list. A number with no mark means an inactive call.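 How the source made its calls: active means signal drop whose fitted half-maximal concentration is at most twice the top valid dose, in every test run; inconclusive means mixed calls across runs, poor fit, or flat 30 to 70% inhibition; inactive means wrong direction, flat within 30%, or potency beyond limit.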
# Test: RMG-1 ovarian cancer cell viability loss – cherry-pick, dose response (AID 687029);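 further: cells exposed to compound for 96 hours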
# Settings: RMG-1 viability, CellTiterGlo ATP luminescence, 96 h; series mostly up to 35 µM; activity change, negative = inhibition: at the top concentration
row,SMILES,"activity change, negative = inhibition [%]"
1,CC(=O)c1cccc(-c2csc3ncnc(Sc4nnnn4C)c23)c1,36.3
2,O=C(Nc1cccc(Cl)c1)Nc1csc([N+](=O)[O-])c1,14.2
3,COc1cc(/C=N/NC(=O)c2ccc(CN3C(=O)c4cccc5cccc3c45)cc2)cc(OC)c1O,9.58
4,O=C(NCc1cccnc1)/C(=C\c1ccc(-c2ccc(Cl)c(Cl)c2)o1)S(=O)(=O)c1ccccc1,45.4
5,C=C1C(=O)O[C@@H]2[C@H]1CC[C@H](C)[C@]1(O)CCC(=O)[C@@]21C,7.91
6,Cc1ccc(-c2cn3cc(C)ccc3n2)cc1,46.6
7,C[C@@H]1CCCCO[C@H](CN(C)Cc2ccncc2)[C@H](C)CN([C@@H](C)CO)C(=O)c2cc(NC(=O)NC3CCCCC3)ccc2O1,10.2
8,O=C(Nc1nc(-c2cccs2)c(-c2cccs2)s1)C1(c2ccccc2)CC1,15.6
9,N#Cc1ccc(NC(=O)COC(=O)C2CCC2)cc1,24.3
10,O=C(NCC1CCCO1)C(=Cc1cccc([N+](=O)[O-])c1)C(=O)NCC1CCCO1 (stereo not given),6.14
11,Cn1c(CCN2CCN(c3ccccn3)CC2)nc2cc(NS(=O)(=O)c3ccc(Cl)cc3)ccc21,35.2
12,CCN(CC)c1ccc(C(NC(=O)C(C)C)c2ccc3cccnc3c2O)cc1 (stereo not given),3.69
13,COc1ccc(COC(=O)c2cc([N+](=O)[O-])ccc2N2CCOCC2)cc1F,19
14,CC(=O)N1CCN(c2ccc(NC(=O)c3ccc([N+](=O)[O-])o3)cc2Cl)CC1,11
15,O=C(CCCN1C(=O)/C(=C/c2cccc(Br)c2)SC1=S)Nc1cccnc1,16.1
16,O=C(Nc1cccc(F)c1)N1CCCCN2[C@@H](CO)[C@H](c3ccc(C#Cc4ccccc4)cc3)[C@@H]2C1,22.1
17,Cc1ccc(C)c(N2CCN(C(=O)CCCCCn3c(=S)[nH]c4ccc(N5CCOCC5)cc4c3=O)CC2)c1,21.7
18,O=C1c2ccccc2C(=O)c2[nH]c(=O)[nH]c21,12.2
19,Cc1noc(/C=C/c2ccco2)c1S(=O)(=O)N1CCC(C(=O)NC(C)c2ccccc2)CC1 (stereo not given),15.6
20,O=C(NCCC1CCCCN1S(=O)(=O)c1ccc(Cl)cc1)C(=O)NCc1ccncc1 (stereo not given),18.7

row,SMILES,"activity change, negative = inhibition [%]"
1,O=C(Nc1ccc([N+](=O)[O-])cn1)c1cc(-c2cccc(Br)c2)nc2ccccc12,34.5
2,CN(CCc1cn[nH]c1)Cc1nc(C(c2ccccc2)c2ccccc2)no1,51.3
3,O=C(Nc1cccc(C2=NCCN2)c1)Nc1cccc(C2=NCCN2)c1,30.5
4,CCCCCCN1C[C@@H](n2cc(-c3ccc(F)cc3)nn2)[C@H](O)C[C@@H]1c1ccc(Cl)cc1,17.4
5,Cn1nnnc1Sc1ncnc2scc(-c3cccc(C(F)(F)F)c3)c12,31.9
6,O=C(Nc1cccc(NC(=O)c2ccccc2Cl)c1)c1ccc([N+](=O)[O-])o1,34.4
7,C[C@@H]1CCCCO[C@@H](CN(C)Cc2ccc3c(c2)OCO3)[C@H](C)CN([C@@H](C)CO)C(=O)c2cc(NC(=O)Nc3ccc(C(F)(F)F)cc3)ccc2O1,15.1
8,CCSc1nc(-c2ccccc2)nc(C(Cl)Cl)n1,8.01
9,CN(C)N=Nc1nc[nH]c1C(N)=O,27.5
10,COc1ccc(C(=O)c2cc([N+](=O)[O-])ccc2N2CCOCC2)cc1,29
11,CN(Cc1ccccc1)N=Nc1nc[nH]c1C(N)=O,34.8
12,C=C1C2(C(=O)Nc3ccc(SC(F)F)cc3)CCC(C2)C1(C)C (stereo not given),23.6
13,C[C@H](O)C#Cc1ccc2c(c1)O[C@H](CN(C)Cc1ccc(-c3ccccc3)cc1)[C@@H](C)CN([C@@H](C)CO)S2(=O)=O,12.6
14,COc1ccc(NC(=O)C(Sc2nnc(-c3ccncc3)n2-c2ccccc2C)c2ccccc2)cc1Cl (stereo not given),29.8
15,Cc1ccc(NC(=O)c2ccc([N+](=O)[O-])s2)cc1S(=O)(=O)N1CCOCC1,11.3
16,CCCCNC(=O)C(Sc1ccccc1)c1ccccc1 (stereo not given),24.8
17,CCN(CC)CC(C)(C)C(=O)/C=C/c1ccc(/C=C/C(=O)C(C)(C)CN(CC)CC)cc1,33.2
18,COC(C(=O)C(O)C(C)O)C1Cc2cc3cc(OC4CC(OC5CC(O)C(O)C(C)O5)C(O)C(C)O4)c(C)c(O)c3c(O)c2C(=O)C1OC1CC(OC2CC(OC3CC(O)C(OC)C(C)O3)C(O)C(C)O2)C(O)C(C)O1 (stereo not given),25.9
19,O=C(CCc1ccc(S(=O)(=O)NCc2ccccc2)cc1)NCc1ccco1,30
20,CC(=O)OC(C)(C)/C=C/C(=O)[C@](C)(O)C1[C@H](O)C[C@@]2(C)C3CC=C4C(C=C(O[C@@H]5O[C@H](CO)[C@@H](O)[C@H](O)[C@H]5O)C(=O)C4(C)C)[C@]3(C)C(=O)C[C@]12C (stereo not given in full),4.99
